# Some of the results follow. Inconclusive results are not listed. A number with no mark means an inactive call.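 How the source made its calls: active means compound lowering PGC-1a expression with fitted half-maximal concentration at most twice its top tested dose; inconclusive means flat curve with moderate opposite-direction effect, or poor fit; inactive means the rest.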
# Assay: suppression of PGC-1a mRNA in primary hepatocytes, dose response, PGC-1a acetylation activator project, cell-based, primary mouse hepatocytes, RT-qPCR, cherry-pick (AID 743467);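 further: 0% = neutral control wells median and 100% = positive control wells median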
# Settings: PGC-1a mRNA qPCR, forskolin, top dose 26 µM, hits give high values; at 26 µM unless noted
row,Compound,max activity (PGC-1a expression decrease)
1,CCOC(=O)c1c(-c2ccc(C)cc2C)csc1NC(=O)CSc1nnnn1C,87% [at 8 µM]
2,COc1ccc(-n2nnnc2CNC(=O)c2ccc3ccccc3c2)cc1,86.6% [at 0.0038 µM]
3,CCC(C)(C)n1nnnc1C(c1ccccc1OC)N1CCSCC1 (centres undefined),74.7%
4,O=C(NCc1ccccc1)C(c1ccccc1)N(C(=O)c1csnn1)c1ccc(F)cc1 (centres undefined),114% [at 8 µM]
5,COc1ccc(Nc2nnc(C)c3ccccc23)cc1,52.1%
6,Cc1cc(C(=O)NNS(=O)(=O)c2ccccc2C(F)(F)F)nn1C(C)(C)C,22.5% [at 0.0012 µM]
7,CC(C)CCNc1nc(N2CCCC2)c2c(c1C#N)CCN(C)C2,56.4%
8,Cc1ccc(OCC(=O)NCCCNC(=O)c2cccnc2)cc1C,111%
9,CCOc1ccccc1CN1CCN(C2CCC2)CC1CCO (centres undefined),28.9% [at 8 µM]
10,O=C(NCCC1CCCCN1S(=O)(=O)c1cccs1)C(=O)Nc1ccc(F)cc1F (centres undefined),63.6%
11,CCOC(=O)c1c(NC(=O)CSc2cn(CC)c3ccccc23)sc2c1CCC2,60.3%
12,Cc1cc(C)c2c(-n3cccc3)c(C(=O)NNS(=O)(=O)c3ccc(F)cc3)sc2n1,82.5% [at 8 µM]
13,CCCCC(=O)Nc1ccc(C(=O)NCCCn2ccnc2)cc1,68.4% [at 0.011 µM]
14,O=S(=O)(NCc1ccccc1Br)c1ccccc1Br,65.1%
